Measured values reported in PubChem BioAssay (NCATS).
Inconclusive results are not listed. Entries that show only a call come without a potency. Calls of active or inactive are those of the source. Unless noted, the call rests on the fitted dose curve; in most records, active means well fitted curve in the direction sought with a large enough effect; inconclusive means small, poorly fitted or top-dose-only effect, or another doubt; inactive means no such curve, though single readings can be large; an effect the other way counts as inactive or inconclusive.

How the values were obtained:
[1] = S16 Schwann cell PMP22 intronic element beta-lactamase assay (AID 624044; calls by dose curve; further: nearly all actives have a fitted effect of over 15% in size)
Method in brief: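 Rat S16 Schwann cells with beta-Lac driven by a PMP22 intronic element, compound-treated 24 h at 37 °C. LiveBLAzer FRET B/G read: 460 nm normalized to potassium clavulanate vs DMSO; 535 nm FRET as viability; concentration-effect curves classified.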

CP286 = test: qHTS profiling for inhibitors of Plasmodium falciparum proliferation (AID 504749); further: nearly all actives have a fitted effect of over 60% in size; further: potency means the concentration at half of the fitted maximal effect; conditions: P. falciparum in erythrocytes, SYBR Green DNA, 72 h; series mostly up to 12.8 µM
Method in brief: (§1)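 Readout was DNA-dye fluorescence from lysed cultures, ex 485/em 535 nm. Parasitized red cells had grown 72 h with compound; data scaled between 0.29 uM artemisinin and DMSO wells and corrected using vehicle-only plates.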

DIV14 = test: as above; conditions: P. falciparum in erythrocytes, SYBR Green DNA, 72 h; series mostly up to 12.8 µM
Method in brief: as §1

DIV17 = test: as above; conditions: P. falciparum in erythrocytes, SYBR Green DNA, 72 h; series mostly up to 12.8 µM
Method in brief: as §1

DIV30 = test: as above; conditions: P. falciparum in erythrocytes, SYBR Green DNA, 72 h; series mostly up to 12.8 µM
Method in brief: as §1

P93_24 = test: as above; conditions: P. falciparum in erythrocytes, SYBR Green DNA, 72 h; series mostly up to 12.8 µM
Method in brief: as §1

TAB109 = test: as above; conditions: P. falciparum in erythrocytes, SYBR Green DNA, 72 h; series mostly up to 12.8 µM
Method in brief: as §1

TAB165 = test: as above; conditions: P. falciparum in erythrocytes, SYBR Green DNA, 72 h; series mostly up to 12.8 µM
Method in brief: as §1

[2] = S16 Schwann cell viability assay (CellTiter-Glo assay) (AID 624031);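 further: cellular ATP luminescence as a viability measure; nearly all actives have a fitted effect of over 70% in size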
Method in brief: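 Untransfected S16 rat Schwann cells; compound 24 h, 37 °C/5% CO2; CellTiter-Glo ATP luminescence. % activity vs no-cell wells and DMSO controls (0%); concentration-effect curves classed by r2, response magnitude, activity.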

AA1029 = test: qHTS profiling for inhibitors of Plasmodium falciparum proliferation (AID 504749); further: nearly all actives have a fitted effect of over 60% in size; further: potency means the concentration at half of the fitted maximal effect; conditions: P. falciparum in erythrocytes, SYBR Green DNA, 72 h; series mostly up to 12.8 µM
Method in brief: as §1

CP194 = test: as above; conditions: P. falciparum in erythrocytes, SYBR Green DNA, 72 h; series mostly up to 12.8 µM
Method in brief: as §1

CP201 = test: as above; conditions: P. falciparum in erythrocytes, SYBR Green DNA, 72 h; series mostly up to 12.8 µM
Method in brief: as §1

CP247 = test: as above; conditions: P. falciparum in erythrocytes, SYBR Green DNA, 72 h; series mostly up to 12.8 µM
Method in brief: as §1

CP250 = test: as above; conditions: P. falciparum in erythrocytes, SYBR Green DNA, 72 h; series mostly up to 12.8 µM
Method in brief: as §1

CP256 = test: as above; conditions: P. falciparum in erythrocytes, SYBR Green DNA, 72 h; series mostly up to 12.8 µM
Method in brief: as §1

CP265 = test: as above; conditions: P. falciparum in erythrocytes, SYBR Green DNA, 72 h; series mostly up to 12.8 µM
Method in brief: as §1

CP335 = test: as above; conditions: P. falciparum in erythrocytes, SYBR Green DNA, 72 h; series mostly up to 12.8 µM
Method in brief: as §1

DFO2036 = test: as above; conditions: P. falciparum in erythrocytes, SYBR Green DNA, 72 h; series mostly up to 12.8 µM
Method in brief: as §1

PC15 = test: as above; conditions: P. falciparum in erythrocytes, SYBR Green DNA, 72 h; series mostly up to 12.8 µM
Method in brief: as §1

Dd2 = test: as above; conditions: P. falciparum in erythrocytes, SYBR Green DNA, 72 h; series mostly up to 12.8 µM
Method in brief: as §1

SMILES	Potency [1]	Potency (CP286)	Potency (DIV14)	Potency (DIV17)	Potency (DIV30)	Potency (P93_24)	Potency (TAB109)	Potency (TAB165)	outcome [2]	Potency (AA1029)	Potency (CP194)	Potency (CP201)	Potency (CP247)	Potency (CP250)	Potency (CP256)	Potency (CP265)	Potency (CP335)	Potency (DFO2036)	Potency (PC15)	Potency (Dd2)
CCOC(=O)Oc1c(OC)cc(C(=O)O[C@H]2C[C@H]3CN4CCc5c([nH]c6cc(OC)ccc56)[C@@H]4C[C@H]3[C@@H](C(=O)OC)[C@@H]2OC)cc1OC	inactive	2.51 µM (active)	5.73 µM (active)	5.73 µM (active)	7.21 µM (active)	3.98 µM (active)	3.55 µM (active)	3.55 µM (active)	–	–	–	–	–	–	–	–	–	–	–	–
CCN(CC)CCOC(=O)[C@@H](Cc1cccc2ccccc12)C[C@@H]1CCCO1	inactive	inactive	–	–	inactive	inactive	inactive	inactive	inactive	inactive	inactive	inactive	inactive	inactive	inactive	inactive	inactive	inactive	inactive	–
CC(C)(C)NC[C@@H](O)COc1ccccc1C1CCCC1	inactive	3.55 µM (active)	2.03 µM (active)	3.22 µM (active)	5.73 µM (active)	2.24 µM (active)	3.16 µM (active)	3.55 µM (active)	–	2.82 µM (active)	5.73 µM (active)	–	–	–	3.98 µM (active)	–	3.61 µM (active)	–	2.51 µM (active)	1.58 µM (active)
OCCN1CCN(CCC=C2c3ccccc3Sc3ccc(Cl)cc32)CC1	inactive	3.55 µM (active)	–	–	–	–	–	–	–	–	–	–	–	–	3.55 µM (active)	–	–	–	–	3.98 µM (active)
Cc1ccc(S(=O)(=O)NC(=O)NN2C[C@H]3CCC[C@@H]3C2)cc1	inactive	inactive	inactive	inactive	–	inactive	inactive	inactive	inactive	inactive	inactive	inactive	inactive	inactive	inactive	inactive	inactive	inactive	inactive	inactive
O[C@@](CCN1CCCC1)(c1ccccc1)C1CCCCC1	inactive	inactive	2.87 µM (active)	3.22 µM (active)	–	–	–	–	inactive	–	–	–	–	inactive	inactive	–	inactive	inactive	–	–
NC[C@@H]1O[C@H](O[C@@H]2[C@H](O[C@@H]3O[C@H](CO)[C@@H](O)[C@@H]3O)[C@@H](O)[C@@H](N)C[C@H]2N)[C@@H](N)[C@H](O)[C@@H]1O	inactive	inactive	inactive	inactive	inactive	inactive	inactive	inactive	inactive	inactive	inactive	inactive	inactive	inactive	inactive	inactive	inactive	inactive	inactive	inactive
CN1CCO[C@H](c2ccccc2)c2ccccc2C1	inactive	inactive	–	–	–	–	–	–	inactive	–	–	inactive	–	inactive	–	–	–	–	inactive	–
Clc1ccc([C@H](Cn2ccnc2)OCc2c(Cl)cccc2Cl)c(Cl)c1	inactive	–	5.1 µM (active)	4.05 µM (active)	7.21 µM (active)	0.794 µM (active)	2.82 µM (active)	0.355 µM (active)	inactive	–	–	–	3.16 µM (active)	2.51 µM (active)	–	3.16 µM (active)	–	3.55 µM (active)	–	3.55 µM (active)
CN1CCC[C@@H](CC2c3ccccc3Sc3ccccc32)C1	inactive	–	2.28 µM (active)	–	–	–	–	–	–	–	–	–	inactive	inactive	inactive	–	inactive	–	–	–
Cc1onc(-c2ccccc2Cl)c1C(=O)N[C@H]1C(=O)N2[C@H]1SC(C)(C)[C@H]2C(=O)O	inactive	inactive	inactive	inactive	inactive	inactive	inactive	inactive	inactive	inactive	inactive	inactive	inactive	inactive	inactive	inactive	inactive	inactive	inactive	inactive
CCN(CCCCOC(=O)c1ccc(OC)c(OC)c1)[C@@H](C)Cc1ccc(OC)cc1	inactive	–	–	–	inactive	inactive	–	inactive	inactive	inactive	–	–	inactive	inactive	inactive	–	–	inactive	inactive	inactive
NC[C@@H]1O[C@H](O[C@H]2[C@H](O)[C@H](O[C@@H]3O[C@H](CO)[C@@H](O)[C@H](N)[C@@H]3O)[C@@H](N)C[C@H]2N)[C@@H](O)[C@H](O)[C@@H]1O	–	inactive	inactive	inactive	inactive	inactive	inactive	inactive	inactive	inactive	inactive	inactive	inactive	inactive	inactive	inactive	inactive	inactive	inactive	inactive
C[C@@H](CNC1CCCCC1)OC(=O)c1ccccc1	inactive	–	3.61 µM (active)	4.55 µM (active)	–	3.16 µM (active)	3.55 µM (active)	–	inactive	–	–	inactive	–	–	–	–	–	–	–	4.47 µM (active)
CC1(C)[C@@H](OC(=O)CCC(=O)O)CC[C@@]2(C)[C@H]1CC[C@@]1(C)[C@H]2C(=O)C=C2[C@H]3C[C@](C)(C(=O)O)CC[C@]3(C)CC[C@@]21C	inactive	inactive	inactive	inactive	inactive	inactive	inactive	inactive	inactive	inactive	inactive	inactive	inactive	inactive	inactive	inactive	inactive	inactive	inactive	inactive
O=C(O)COCCN1CCN([C@@H](c2ccccc2)c2ccc(Cl)cc2)CC1	–	inactive	inactive	–	inactive	–	inactive	inactive	inactive	inactive	inactive	inactive	inactive	inactive	inactive	inactive	inactive	inactive	inactive	inactive
CCOC(=O)O[C@]1(C(=O)COC(=O)CC)CC[C@@H]2[C@@H]3CCC4=CC(=O)C=C[C@@]4(C)[C@H]3[C@H](O)C[C@]21C	inactive	inactive	inactive	inactive	inactive	inactive	inactive	inactive	inactive	inactive	inactive	inactive	inactive	inactive	inactive	inactive	inactive	inactive	inactive	inactive
COc1cc(N[C@@H](C)CCCN)c2ncccc2c1	inactive	0.891 µM (active)	0.572 µM (active)	0.642 µM (active)	2.03 µM (active)	1 µM (active)	1.78 µM (active)	0.891 µM (active)	–	2.51 µM (active)	3.61 µM (active)	4.55 µM (active)	3.55 µM (active)	1.26 µM (active)	1.26 µM (active)	2 µM (active)	4.05 µM (active)	3.55 µM (active)	1 µM (active)	1.41 µM (active)
CCC(=O)[C@@]1(C)[C@H](C)C[C@@H]2[C@@H]3CCC4=CC(=O)C=C[C@@]4(C)[C@H]3[C@H](O)C[C@]21C	inactive	–	inactive	inactive	inactive	–	inactive	inactive	inactive	inactive	inactive	inactive	inactive	inactive	inactive	inactive	–	inactive	inactive	inactive
COc1ccc2c(c1)N(C[C@@H](C)CN(C)C)c1ccccc1S2	inactive	inactive	–	–	–	inactive	inactive	inactive	–	inactive	inactive	inactive	inactive	inactive	inactive	inactive	inactive	inactive	inactive	inactive
C=Cc1c(C)c2cc3nc(cc4[nH]c(cc5nc(cc1[nH]2)C(C)=C5CCC(=O)O)c(CCC(=O)OC)c4C)[C@@]1(C)C3=CC=C(C(=O)OC)[C@H]1C(=O)OC (tested in a mixture with another compound)	inactive	4.47 µM (active)	8.49 µM (active)	7.57 µM (active)	inactive	8.91 µM (active)	5.01 µM (active)	6.31 µM (active)	inactive	5.01 µM (active)	inactive	inactive	10 µM (active)	10 µM (active)	–	10 µM (active)	3.79 µM (active)	11.2 µM (active)	5.01 µM (active)	2.24 µM (active)
CC1(C)S[C@@H]2[C@H](NC(=O)[C@@H](N)c3ccccc3)C(=O)N2[C@H]1C(=O)O[C@H]1OC(=O)c2ccccc21	inactive	inactive	inactive	inactive	inactive	inactive	inactive	inactive	inactive	inactive	inactive	inactive	inactive	inactive	inactive	inactive	inactive	inactive	inactive	inactive
CCO[C@H]1O[C@@H]([C@H](COCc2ccccc2)OCc2ccccc2)[C@@H](OCc2ccccc2)[C@H]1O	inactive	inactive	–	–	–	–	inactive	–	inactive	inactive	inactive	inactive	inactive	inactive	–	inactive	inactive	inactive	inactive	inactive
CCN(CC)[C@@H](C)CN1c2ccccc2Sc2ccccc21	inactive	–	–	–	inactive	–	–	–	inactive	–	–	–	–	–	inactive	–	–	inactive	inactive	1.26 µM (active)
CC=C(/C(=C/C)c1ccc(O)cc1)c1ccc(O)cc1	inactive	inactive	inactive	inactive	inactive	inactive	inactive	inactive	inactive	inactive	inactive	inactive	inactive	inactive	inactive	inactive	inactive	inactive	inactive	inactive
CO[C@]1(NC(=O)[C@H](C(=O)O)c2ccc(O)cc2)C(=O)N2C(C(=O)O)=C(CSc3nnnn3C)CO[C@H]21	inactive	inactive	inactive	inactive	inactive	inactive	inactive	inactive	inactive	inactive	inactive	inactive	inactive	inactive	inactive	inactive	inactive	inactive	inactive	inactive
O=C(OC[C@@H](O)CO)c1ccccc1Nc1ccnc2cc(Cl)ccc12	–	–	–	–	inactive	inactive	inactive	inactive	inactive	inactive	inactive	inactive	inactive	inactive	–	inactive	inactive	inactive	inactive	inactive
CCC(C)(C)C(=O)O[C@@H]1C[C@H](C)C=C2C=C[C@H](C)[C@@H](CC[C@H]3C[C@@H](O)CC(=O)O3)[C@H]21	inactive	inactive	inactive	inactive	inactive	inactive	inactive	–	inactive	inactive	inactive	inactive	inactive	inactive	inactive	inactive	–	inactive	inactive	–
O=C(O)[C@@H]1[C@@H]2C[C@H]3c4[nH]c5ccccc5c4CCN3C[C@@H]2CC[C@@H]1O	inactive	–	–	5.73 µM (active)	–	–	–	–	inactive	–	–	–	–	inactive	–	–	–	–	–	inactive
COC(=O)[C@@H]1[C@@H]2C[C@H]3c4[nH]c5cc(OC)ccc5c4CCN3C[C@@H]2C[C@H](OC(=O)/C=C\c2cc(OC)c(OC)c(OC)c2)[C@H]1OC	inactive	–	5.73 µM (active)	–	5.1 µM (active)	3.16 µM (active)	–	3.16 µM (active)	inactive	3.16 µM (active)	–	inactive	–	–	–	–	–	–	–	–
